The whole screen tested about 69,000 compounds, of which about 8,600 (12%) showed an effect of 50% or more. For the sample, strong results were picked, then their nearest neighbours and some compounds at random.
The compounds below were run on Plasmodium berghei (assay: Screen against P. berghei liver stage (PbLuc), transformed with Luciferase, at 10uM). Conditions: tested at 10 uM.
Format: functional, HepG2
`CC1CCN(S(=O)(=O)N2CCc3sccc3C2)CC1` gave an INHIBITION of 19.7%.
`CN1CCN(c2ccccc2CNC(=O)Cc2cccc(F)c2)CC1` gave an INHIBITION of 30.3%.
`CN(Cc1ccccc1)c1cnn(CC2COCCO2)c(=O)c1` (centres undefined) showed an INHIBITION of 28.2%.
`CC(=O)N1C[C@@H](F)[C@@H](OCc2nc3ccccc3o2)C1` gave an INHIBITION of -15.6%.
Compound `O=C(Cc1cc(-c2ccc3c(c2)OCCO3)on1)NCc1ccccn1` has an INHIBITION of 70%.
`O=C(CN1CCCC(Cn2cncn2)C1)NCc1ccccc1F` (centres undefined) was tested, and the INHIBITION was 19.4%.
For `COc1ccc(O)c(C(=O)NCC2CCCN(C3CCOCC3)C2)c1` (centres undefined), the INHIBITION was 14.3%.
`Cc1nc(CNCC2CN(C)CCO2)cs1` (centres undefined) was tested, and the INHIBITION was 51.6%.
Compound `Cn1cc(CCC(=O)N2CCCN(c3ncccc3C#N)CC2)cn1` has an INHIBITION of 37.4%.
In the case of `Cc1cnn(CC2CN(CC(=O)Nc3nncs3)CCO2)c1` (centres undefined), the INHIBITION is reported as 30.76%.
Compound `Cc1cccc(NC(=O)N2CCCn3cnc(CN(C)C(C)C)c3C2)c1` has an INHIBITION of -6.3%.
In the case of `Cn1nccc1NC(=O)c1cccc(CN2C[C@H]3CC[C@@H](C2)N3)c1`, the INHIBITION is reported as 6.09%.
`CC(NC(=O)N1CCS(=O)(=O)CC1)c1c(F)cccc1Cl` (centres undefined) gave an INHIBITION of -5.275%.
Work on `Cn1c2ncccc2c(=O)n1CC(=O)NCCC1=CCCCC1` yielded an INHIBITION of 66.8%.
`O=C(Cc1cccnc1)N1CCC2(CC1)CCN(C1CCOCC1)C2` showed an INHIBITION of -3.19%.
For `N#CC1(NC(=O)c2ccc(-c3nc(C4CC4)n[nH]3)cc2)CCC1`, the INHIBITION was 28.8%.
`O=C(NCCN1CCOCC1)c1cc(COc2ccccc2F)[nH]n1` gave an INHIBITION of 63.7%.
Work on `Cc1cc(S(=O)(=O)N2CCC(N3CCC(O)C3)CC2)c(Cl)cc1Cl` (centres undefined) yielded an INHIBITION of 71.1%.
`O=C(c1ccc(-n2ccnc2)cc1)N1CCCC(n2ccnc2)C1` (centres undefined) was tested, and the INHIBITION was 2.3%.
`CC(=O)N1CCO[C@H]2[C@H](OCCCn3cccn3)CC[C@@H]21` showed an INHIBITION of 19.4%.
`O=C(NC1CC1)[C@@H]1C[C@@H]2CCN(Cc3ccccc3)C[C@H]2O1` was tested, and the INHIBITION was 29.9%.
Compound `COc1ccc(CNC(=O)CCSCc2csc(C)n2)cn1` has an INHIBITION of -12.2%.
`CCCn1nccc1C(=O)Nc1nc(C)c(C)s1` showed an INHIBITION of -9.44%.
With `COc1c(C)cnc(CSc2nnc(NC3CC3)s2)c1C` the INHIBITION was 57.7%.
In the case of `Cc1nc(C)n(CC2CN(CCC(=O)N3CCCCC3)CCO2)n1` (centres undefined), the INHIBITION is reported as 21.5%.
`CN(C)c1no[n+]([O-])c1-c1ccccc1` showed an INHIBITION of -3.19%.
`CC(C)(C)NC(=O)COc1ccc(Oc2ccccn2)cc1` was tested, and the INHIBITION was 23.7%.
In the case of `CN1CCN(Cc2nnc(C3CCN(C4CCCCC4)CC3)n2C)CC1`, the INHIBITION is reported as -10.9%.
For `O=C1[C@H]2CN(c3ncccn3)C[C@H]2CN1CC1CC1`, the INHIBITION was 64.2%.
Compound `O=C([C@@H]1C[C@@H]2CCN(c3cccc(F)c3)C[C@H]2O1)N1CCCC1` has an INHIBITION of 42.1%.
Work on `Cc1cnc(NC2CCc3c(ccc(=O)n3CC3CC3)C2)nc1` (centres undefined) yielded an INHIBITION of 81.5%.
For `CCNC(=O)CN1CCc2c(Br)ccc(F)c2C1`, the INHIBITION was -18.3%.
With `O=C(NCC1CCCN(C(=O)NCCc2ccccc2)C1)c1ccco1` (centres undefined) the INHIBITION was 59.1%.
Compound `O=C(N1CCCC1)C1(Cc2ccc(-c3cccs3)cc2)CCNC1` (centres undefined) has an INHIBITION of 50.9%.
`O=C1[C@H]2CN(CC3CC3)C[C@H]2CN1Cc1cccc(F)c1` showed an INHIBITION of 39.8%.
For `CC(CNC(=O)c1ccc(Cl)cc1F)N1CCCC1` (centres undefined), the INHIBITION was 51.4%.
For `COc1ccc(C2CCCN2C(=O)NCCNc2ccccn2)cc1` (centres undefined), the INHIBITION was -21.2%.
Work on `CC(C)c1nnc(CN2CCN(CC(O)c3ccccc3)CC2)o1` (centres undefined) yielded an INHIBITION of 36.1%.
In the case of `Cn1cc(CN2CCOC(c3nccnc3-c3cccc(F)c3)C2)cn1` (centres undefined), the INHIBITION is reported as 23%.
In the case of `CCOc1ccccc1CC(=O)N1C[C@@H](C(=O)O)[C@H](c2ccncc2)C1`, the INHIBITION is reported as -5.32%.
`CN(CC1COc2ccccc2O1)C(=O)C1=NN(C)C(=O)CC1` (centres undefined) was tested, and the INHIBITION was 25.7%.
Compound `CCc1c(C)sc2ncnc(N3CCN(C4CCOCC4)CC3)c12` has an INHIBITION of 4.15%.
In the case of `CN1CCCN(c2nc(C3CCCC3)nc3c2cnn3C)CC1`, the INHIBITION is reported as 26.4%.
For `COCC1c2c(cnn2CC2CC2)CCN1Cc1cc(C)on1` (centres undefined), the INHIBITION was 47.1%.
Work on `Cc1nc(CN2C(=O)CC[C@@H]3[C@H]2CCN3C2CCOCC2)cs1` yielded an INHIBITION of 50%.
Compound `Cn1ncc2c(N3CCCN4CCC[C@H]4C3)nc(C(C)(C)C)nc21` has an INHIBITION of 31.6%.
`CNC(=O)C1CCC2(CCN(c3ncc(C)cn3)CC2)CO1` (centres undefined) showed an INHIBITION of 11.3%.
In the case of `Cc1nn(C2CCS(=O)(=O)C2)c(O)c1Cc1ccc(Br)cc1` (centres undefined), the INHIBITION is reported as 43.4%.
Compound `Cn1nc(CN2CCCCC2)c2c1CN(C(=O)Nc1cccc(F)c1)C2` has an INHIBITION of 79.6%.
For `Cc1cnn(CC(C)NCC(=O)NCCOc2ccccc2)c1` (centres undefined), the INHIBITION was -0.96%.
Work on `CCOc1ccccc1C(=O)Nc1cccc(C[S+](C)[O-])c1C` (centres undefined) yielded an INHIBITION of 16.645%.
`Cc1nc(NC(C)C)nc2c1CN(Cc1nccn1C)CC2` gave an INHIBITION of -4.02%.
`Cc1nn(C)c2ncc(CN3CCN(Cc4ccco4)CC3)cc12` was tested, and the INHIBITION was 21.2%.
`CNC(=O)C1(c2cnccn2)CCCN1C(=O)c1ccccn1` (centres undefined) was tested, and the INHIBITION was 42.4%.
Work on `CC(C)N1CCOCC2(CCCN(C(=O)c3cn(C)cn3)C2)C1` (centres undefined) yielded an INHIBITION of -27.9%.
Work on `CCS(=O)(=O)NC[C@]12COC[C@H]1CN(Cc1ccccn1)C2` yielded an INHIBITION of 4.27%.
`O=C(c1ccc2[nH]cnc2c1)N1CCC(Oc2ccccn2)CC1` showed an INHIBITION of 35.2%.
Compound `C[C@H]1C[C@@H]2CCN(Cc3ccco3)C[C@H]2O1` has an INHIBITION of 46.2%.
`C=c1ccoc1=C1NN=C(CNCCn2cc(C)cn2)O1` showed an INHIBITION of -25.9%.
In the case of `Cc1cnc(-c2nc(C3CCN(C(=O)Cc4ccsc4)CC3)no2)cn1`, the INHIBITION is reported as 2.71%.
`O=C(CCn1c(C(F)(F)F)cc2cccnc21)N1CCC(O)CC1` gave an INHIBITION of 29.2%.
For `CC(C)NC(=O)CCN1CCCC1c1cccc2c1OCCO2` (centres undefined), the INHIBITION was 35.4%.
`Cc1ccccc1N1CCCN(C(=O)CCc2cccnc2)CC1` showed an INHIBITION of 59.2%.
In the case of `CCCC(=O)N1CCC(C(=O)NCCNc2ncccn2)CC1`, the INHIBITION is reported as 21.6%.
For `COc1ccc(-c2cc[nH]n2)cc1CNC1CCCC1`, the INHIBITION was 72.1%.
With `NC1(c2nc(-c3cccs3)cc(=O)[nH]2)CCCC1` the INHIBITION was -35.8%.
Work on `O=C(NCCNc1cnccn1)N1CCN(c2nccs2)CC1` yielded an INHIBITION of 29.2%.
In the case of `CC(=O)N1CCC(c2cccc(Oc3ccccc3)n2)CC1`, the INHIBITION is reported as 9.98%.
`CCC(=O)N1CCN(c2ncnc3cc4c(cc23)OCCO4)CC1` showed an INHIBITION of 41.6%.
In the case of `Cc1ncc(CN2CCN(C(=O)N(C)C)[C@@H]3CS(=O)(=O)C[C@@H]32)cn1`, the INHIBITION is reported as 31.6%.
`COc1cccc(CC(=O)N2CCCC(n3nc(C)cc3C)C2)c1` (centres undefined) was tested, and the INHIBITION was 5.03%.
`CC(NCc1cc(O)c2cccc(F)c2n1)c1ccccc1O` (centres undefined) was tested, and the INHIBITION was 25%.
In the case of `Cc1nccn1CC1CCN(C(=O)c2cccs2)CC1`, the INHIBITION is reported as 14.2%.
Work on `COc1cccc(OCC(=O)NS(=O)(=O)c2cccnc2)c1` yielded an INHIBITION of -19.05%.

— ChEMBL document CHEMBL4513216, “Probing the Open Global Health Chemical Diversity Library for Multistage-Active Starting Points for Next-Generation Antimalarials” (ACS Infect Dis, 2020)
